This is an account of results in PubChem BioAssay (Tox21).

The structures appear in SMILES notation. Where “and” joins values, the source holds several entries; their conditions need not be identical. Equal entries are not always repeated. Where a structure was tested more than once in an assay, its records may differ in their call. Calls of active or inactive are those of the source. Unless noted, calls come from the whole dose curve; as a rule, active = well fitted curve in the direction sought with a large enough effect in the repeat runs; inconclusive = weak or mixed curves; inactive = no such curve, though single readings can be large; an effect the other way counts as inactive or inconclusive.

The nature of assay [1]: qHTS assay to identify small molecule antagonists of the thyroid receptor (TR) signaling pathway - cell viability counter screen (AID 743064). Note: nearly all actives have a fitted effect of over 50% in size. Note: potency is the fitted concentration of half-maximal effect. In a few lines: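 Viability of T3-stimulated (1 nM final) GH3.TRE-Luc cells is measured by CellTiter-Fluor fluorescence after 23.5 h compound exposure at 37 °C plus 30 min reagent incubation.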
For orientation: In qHTS, concentration-response curves come from the screen itself.

A short description of assay [2]: qHTS assay to identify small molecule antagonists of the thyroid receptor (TR) signaling pathway (AID 743065). Note: nearly all actives have a fitted effect of over 55% in size. Note: potency is the fitted concentration of half-maximal effect. The procedure, abridged: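 GH3.TRE-Luc rat pituitary cells (two TREs driving luciferase) were dosed with compound, then stimulated with 1 nM T3 (final) for 23.5 h at 37 C. ONE-Glo luminescence was the read-out, with CellTiter-Fluor fluorescence as the cytotoxicity counter-screen.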

Assay [3] deals with thyroid hormone receptor (rat, GH3 cells). The experiment in a line: qHTS assay to identify small molecule agonists of the thyroid receptor (TR) signaling pathway (AID 743066; calls by dose curve).
The nature of assay [4]: qHTS assay to identify small molecule antagonists of the estrogen receptor alpha (ER-alpha) signaling pathway - cell viability counter screen (AID 743074; calls by dose curve; note: nearly all actives have a fitted effect of over 45% in size).
Assay [5] is described as follows: qHTS assay to identify small molecule antagonists of the estrogen receptor alpha (ER-alpha) signaling pathway using the BG1 cell line - cell viability counter screen (AID 743081).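 Note: compound given together with 17beta-estradiol as the ER stimulus; nearly all actives have a fitted effect of over 45% in size.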 Note: potency is the fitted concentration of half-maximal effect.
The next assay concerns the target Aromatase (Homo sapiens) (UniProt P11511). The experiment in a line: qHTS assay to identify aromatase inhibitors (AID 743083). Note: nearly all actives have a fitted effect of over 55% in size. Note: potency is the fitted concentration of half-maximal effect.
For assay [6], the target named is Estrogen receptor (Homo sapiens) (UniProt P03372). The experiment in a line: qHTS assay to identify small molecule agonists of the estrogen receptor alpha (ER-alpha) signaling pathway (AID 743075; calls by dose curve; note: potency is the fitted concentration of half-maximal effect).
Chain of Estrogen receptor (Homo sapiens) (P03372 whole entry, looked up): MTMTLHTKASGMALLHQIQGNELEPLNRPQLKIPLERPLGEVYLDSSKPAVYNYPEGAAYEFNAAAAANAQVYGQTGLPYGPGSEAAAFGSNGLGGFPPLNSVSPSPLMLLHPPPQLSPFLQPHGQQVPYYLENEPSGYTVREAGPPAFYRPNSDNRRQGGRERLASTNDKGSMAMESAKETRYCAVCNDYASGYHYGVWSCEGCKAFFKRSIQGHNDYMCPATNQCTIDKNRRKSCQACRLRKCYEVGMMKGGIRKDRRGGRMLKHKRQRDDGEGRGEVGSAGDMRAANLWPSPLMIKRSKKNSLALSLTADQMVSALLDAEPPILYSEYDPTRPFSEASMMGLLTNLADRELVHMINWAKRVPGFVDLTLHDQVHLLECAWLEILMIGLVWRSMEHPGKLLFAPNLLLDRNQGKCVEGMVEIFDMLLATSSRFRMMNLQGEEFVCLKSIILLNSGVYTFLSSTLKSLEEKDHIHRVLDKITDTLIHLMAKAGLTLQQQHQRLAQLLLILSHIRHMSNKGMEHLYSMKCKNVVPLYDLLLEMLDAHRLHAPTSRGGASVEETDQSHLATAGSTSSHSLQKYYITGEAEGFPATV
Assay [7] shares this target. The experiment in a line: qHTS assay to identify small molecule agonists of the estrogen receptor alpha (ER-alpha) signaling pathway using the BG1 cell line (AID 743079). Note: nearly all actives have a fitted effect of over 20% in size. Note: potency is the fitted concentration of half-maximal effect. Conditions: BG1Luc4E2 cells, ERE-luciferase agonist, 22 h; activation: at 70.3 µM (top of the series) unless noted.
For assay [8] the target is unchanged. The assay can be described thus: qHTS assay to identify small molecule antagonists of the estrogen receptor alpha (ER-alpha) signaling pathway (AID 743069; active = well fitted curve in the direction sought with a large enough effect in the signal ratio in the repeat runs, not every such curve was filed as active; inconclusive = weak or mixed curves, or effect the other way; inactive = no such curve, though single readings can be large or run the other way; the % refers to the signal ratio; note: potency is the fitted concentration of half-maximal effect). In a few lines:
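In this cell-based reporter format, GripTite HEK293 cells harbouring ER-alpha-UAS-bla were grown overnight with 2% charcoal-stripped FBS, dosed with DMSO-dissolved compounds, then challenged with 17beta-estradiol. After 18 hr at 37C, beta-lactamase activity was detected by FRET fluorescence.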

Assay [9] can be described thus: qHTS assay to identify small molecule antagonists of the estrogen receptor alpha (ER-alpha) signaling pathway using the BG1 cell line (AID 743080; calls by dose curve;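 note: BG1 cells stimulated with 17beta-estradiol alongside compound; nearly all actives have a fitted effect of over 25% in size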; note: potency is the fitted concentration of half-maximal effect). In a few lines:
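BG1-Luc-4E2 cells (endogenous full-length ER-alpha, stable 4×ERE-luciferase) were starved 5 days in phenol-red-free medium with 10% charcoal-stripped FBS, plated 24 h, then given compound plus 17beta-estradiol for 21.5 h at 37 C; ONE-Glo luminescence read after 30 min.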
% is set by controls: 0 for no effect and ±100 for the full control effect.

Chain of Aromatase (Homo sapiens) (P11511 whole entry, looked up): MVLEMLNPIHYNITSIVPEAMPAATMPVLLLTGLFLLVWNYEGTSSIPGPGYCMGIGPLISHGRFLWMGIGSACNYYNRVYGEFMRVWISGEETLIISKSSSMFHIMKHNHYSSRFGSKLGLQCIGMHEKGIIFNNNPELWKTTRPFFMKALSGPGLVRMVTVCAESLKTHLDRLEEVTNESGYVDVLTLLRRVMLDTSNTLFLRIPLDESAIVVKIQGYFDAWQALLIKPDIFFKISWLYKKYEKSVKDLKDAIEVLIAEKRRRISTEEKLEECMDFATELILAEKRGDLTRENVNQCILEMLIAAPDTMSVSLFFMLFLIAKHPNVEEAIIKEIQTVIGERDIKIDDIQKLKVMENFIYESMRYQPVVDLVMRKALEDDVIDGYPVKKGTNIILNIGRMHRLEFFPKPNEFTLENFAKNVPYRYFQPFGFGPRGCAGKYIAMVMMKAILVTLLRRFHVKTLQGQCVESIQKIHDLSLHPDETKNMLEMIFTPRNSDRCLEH

Turning to `O=c1n(CCCN2CCN(c3cccc(Cl)c3)CC2)nc2ccccn12`, the Potency entry (in [1]; in [2]; in [3]; in assay [4]; in assay [5]; with Aromatase (Homo sapiens)) was “inactive” each time.
For `O=c1c(O)c(-c2ccc(O)c(O)c2)oc2cc(O)cc(O)c12`, the Potency entry in assay [1] was “inactive and 30.9 µM (active)”; in assay [6], 24.6 µM [inconclusive] (active) [middle of 4 runs]; in [7], 29.8 µM (active) and 68.7 µM (active). Besides, the Potency entry (in assay [3]; in assay [4]; in [5]; in the assay with Aromatase (Homo sapiens)) was “inactive” in each case. The activation in assay [7] is 18.1% [at 95 µM] (active).
`Cc1nnc(NS(=O)(=O)c2ccc(N)cc2)s1`: the Potency result (in assay [8]; in [4]; in [6]; in assay [7]; in assay [5]; with Aromatase (Homo sapiens)) was “inactive” in each case.
For `COc1ccc2cc3[n+](cc2c1OC)CCc1cc2c(cc1-3)OCO2`, the Potency entry (in assay [1]; in assay [3]; in assay [6]; with Aromatase (Homo sapiens)) was “inactive” in each case. For the same compound, the Potency in [2] was 61.6 µM (active).
Regarding `OCCOCCOCCOCCOCCO`, the Potency entry (in assay [1]; in assay [2]; in [3]; in assay [4]; in assay [5]; with Aromatase (Homo sapiens)) was “inactive” each time.
On to `CCc1cccc(CC)c1N`, for which the Potency entry in assay [2], in assay [3], in [8], in assay [4], in [6] and in assay [7] was “inactive” each time. The Potency entry (in assay [5]; in the assay with Aromatase (Homo sapiens)) was “inactive” in each case.
With `CCCOCC(C)O` (centres undefined), the Potency entry (in assay [1]; in assay [2]; in assay [3]; in [4]; in assay [5]; in the assay with Aromatase (Homo sapiens)) was “inactive” each time.
With `CC(CN1c2ccccc2Sc2ccccc21)N(C)C` (centres undefined), the Potency in [1] was 23.7 µM (active) and 5.5 µM (active) and 30.6 µM (active); in assay [2] it was 26.6 µM (active) and 27.6 µM (active) and 61.1 µM (active); with Aromatase (Homo sapiens) it was “inactive and 61.8 µM (active)”. For the same compound, the Potency entry in assay [3] and in [5] was “inactive” in each case.
On to `CC1(C)[C@@H](O[C@H]2O[C@H](C(=O)O)[C@@H](O)[C@H](O)[C@H]2O[C@@H]2O[C@H](C(=O)O)[C@@H](O)[C@H](O)[C@H]2O)CC[C@]2(C)[C@H]3C(=O)C=C4[C@@H]5C[C@@](C)(C(=O)O)CC[C@]5(C)CC[C@@]4(C)[C@]3(C)CC[C@@H]12`, for which the Potency result (in assay [1]; in [3]; in [4]; in assay [5]; in the assay with Aromatase (Homo sapiens)) was “inactive” in each case.
Consider `CC[N+](CC)(CC(=O)Nc1c(C)cccc1C)Cc1ccccc1`, for which the Potency result (in assay [1]; in assay [4]; in assay [5]; with Aromatase (Homo sapiens)) was “inactive” throughout.
Turning to `O=C(O)C1=NN(c2ccc(S(=O)(=O)O)cc2)C(=O)C1`, the Potency result in assay [1], in assay [8], in assay [4], in assay [6], in assay [7] and in assay [5] was “inactive” each time. Besides, in the assay with Aromatase (Homo sapiens), the Potency entry is “inactive”.
Regarding `Cc1ncc(CO)c(CO)c1O`, the Potency entry (in assay [1]; in assay [4]; in assay [5]; in the assay with Aromatase (Homo sapiens)) was “inactive” throughout.
Regarding `CC(C=O)Cc1ccc(C(C)(C)C)cc1` (centres undefined), the Potency in [2] was 43.3 µM (active). In addition, the Potency result (in [3]; in assay [4]; in [5]; in the assay with Aromatase (Homo sapiens)) was “inactive” each time.
Turning to `O=[N+]([O-])c1cc(C(F)(F)F)ccc1Cl`, the Potency result (in assay [1]; in assay [2]; in assay [3]; in assay [4]; in assay [5]; in the assay with Aromatase (Homo sapiens)) was “inactive” throughout.
Turning to `N[C@@H](Cc1cc(I)c(Oc2ccc(O)c(I)c2)c(I)c1)C(=O)O`, the Potency in assay [8] is 23.9 µM [inconclusive] (active) and inactive; in [6] it was 9.51 µM [activator] (active) and inactive and 51 µM [fluorescent] (active); in assay [7], 37.1 µM (active) and 40.2 µM (active); in [9] it was 26.6 µM (active) and inactive and 8.02 µM (active). Further, the Potency entry (in [4]; in assay [5]; with Aromatase (Homo sapiens)) was “inactive” throughout.
Turning to `CCCOC(=O)NCCCN(C)C`, the Potency entry (in [1]; in [2]; in assay [3]; in [4]; in assay [5]; with Aromatase (Homo sapiens)) was “inactive” in each case.
On to `CC1=CC(=O)CC(C)(C)C1`, for which the Potency entry (in [1]; in [2]; in assay [3]; in assay [4]; in assay [5]; with Aromatase (Homo sapiens)) was “inactive” in each case.
`CC(=O)c1nccs1`: the Potency result in [2], in [3], in assay [8], in assay [4], in assay [6] and in [9] was “inactive” in each case. Besides, the Potency result (in assay [5]; in the assay with Aromatase (Homo sapiens)) was “inactive” each time. The Potency result in [7] is “inactive and 48.6 µM (active)”.
Turning to `Nc1nc(N)c2nc(-c3ccccc3)c(N)nc2n1`, the Potency in assay [2] was 55.1 µM (active) and 54.5 µM (active); in assay [7] it was “inactive and 68.6 µM (active)”. The Potency result (in assay [3]; with Aromatase (Homo sapiens)) was “inactive” throughout.
In the case of `CC(=O)OCc1ccc2c(c1)OCO2`, the Potency result (in assay [1]; in [2]; in [3]; in assay [4]; in assay [5]; with Aromatase (Homo sapiens)) was “inactive” in each case.
For `CC(=O)CC(=O)N(C)C`, the Potency entry in assay [2], in [3], in [8], in [4], in assay [6] and in assay [7] was “inactive” each time. Also, the Potency result (in [5]; with Aromatase (Homo sapiens)) was “inactive” each time.
Turning to `CO[Si](CCCNCCN)(OC)OC`, the Potency result (in assay [1]; in [2]; in [3]; in assay [4]; in assay [5]; in the assay with Aromatase (Homo sapiens)) was “inactive” each time.
For `COC(=O)OC`, the Potency entry (in assay [1]; in assay [2]; in [3]; in assay [4]; in assay [5]; in the assay with Aromatase (Homo sapiens)) was “inactive” in each case.
`NC(=O)c1ncn([C@@H]2O[C@H](CO)[C@@H](O)[C@H]2O)n1`: the Potency in assay [1] was 33.5 µM (active); in assay [2] it was 13.3 µM (active) and 28.8 µM (active). In addition, the Potency result (in assay [3]; in assay [4]; in assay [5]; in the assay with Aromatase (Homo sapiens)) was “inactive” each time.
On to `c1cnc2c(c1)ccc1cccnc12`, for which the Potency in [1] was 7.77 µM (active) and 6.86 µM (active) and 15.4 µM (active); in [5], 15.5 µM (active); in the assay with Aromatase (Homo sapiens), 6.17 µM (active) and 6.86 µM (active) and 9.69 µM (active). The Potency entry in [3] and in assay [4] was “inactive” throughout.
As for `COCN(COC)c1nc(N(COC)COC)nc(N(COC)COC)n1`, the Potency result in assay [1], in [8], in assay [4], in assay [6], in assay [7] and in [9] was “inactive” in each case. In addition, the Potency entry (in assay [5]; with Aromatase (Homo sapiens)) was “inactive” throughout.
With `Cc1ccc(Cl)cc1`, the Potency result in [1], in assay [8], in assay [4], in assay [6], in assay [7] and in assay [9] was “inactive” each time. For the same compound, the Potency entry (in assay [5]; with Aromatase (Homo sapiens)) was “inactive” throughout.
For the compound `O=C1O[C@H]([C@H](O)CO)C(O)=C1O`, the Potency result (in assay [1]; in assay [3]; in [4]; in assay [5]; with Aromatase (Homo sapiens)) was “inactive” throughout.
With `COc1cc(NC(=O)CC(C)=O)c(OC)cc1Cl`, the Potency result in assay [1], in assay [3], in assay [4], in assay [6], in assay [7] and in assay [5] was “inactive” throughout. Besides, the Potency entry with Aromatase (Homo sapiens) is “inactive and 12.2 µM (active)”.
`C=C(CC(=O)O)C(=O)O`: the Potency entry (in assay [1]; in [2]; in assay [3]; in [4]; in [5]; with Aromatase (Homo sapiens)) was “inactive” throughout.
As for `CCOC(=O)CC(=O)OCC`, the Potency entry in assay [1], in assay [2], in assay [3] and in [5] was “inactive” each time.
For `O=C(c1ccccc1)c1ccc(O)c(O)c1O`, the Potency entry (in assay [3]; in assay [8]; in [4]; in assay [9]; in assay [5]; with Aromatase (Homo sapiens)) was “inactive” throughout. For the same compound, the Potency in assay [6] is 61.6 µM [inconclusive] (active); in [7] it was 61.1 µM (active).
Take `CCCN(CCC)C(=O)SCC`: the Potency result in assay [1], in [2], in [8], in assay [4], in [6] and in [7] was “inactive” each time. Further, the Potency entry (in assay [9]; in [5]; with Aromatase (Homo sapiens)) was “inactive” throughout.
In the case of `NC1CCCCC1N` (centres undefined), the Potency entry (in [4]; in assay [5]; with Aromatase (Homo sapiens)) was “inactive” each time.
For `CCCCC(CC)COC(=O)c1ccc(C(=O)OCC(CC)CCCC)cc1` (centres undefined), the Potency entry (in assay [1]; in assay [2]; in assay [3]; in [4]; in assay [5]; in the assay with Aromatase (Homo sapiens)) was “inactive” each time.
